# Measured values from PubChem BioAssay (Tox21).
# Results filed as inconclusive are left out. A number with no mark means an inactive call. Calls of active or inactive are those of the source. The call rests on the fitted dose curve; in most records, active means well fitted cell-killing curve with a large enough effect in the repeat runs; inconclusive means weak or mixed curves, or effect the other way; inactive means flat fitted curve, though single readings scatter.
# Assay: cAMP Responsive Elements (CRE) small molecule antagonists, cell-based qHTS assay: qHTS cell viability counter screen (AID 2060913); further: nearly all actives have a fitted effect of over 40% in size
# Settings: CRE-bla HEK293T viability, CellTiter-Glo luminescence, 5 h; series mostly up to 92.4 µM; viability change, negative = cytotoxic: at the top concentration
# Outline: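 Steps: cells plated and held 18 hrs at 37 C/5% CO2; compounds and NKH477 (0.25 uM final) added; 3 hrs incubation; reporter substrate read; CellTiter-Glo added to measure cytotoxicity by luminescence.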
# On the % scale 0 is the no-effect control and ±100 the full control effect.
Compound,"viability change, negative = cytotoxic",Potency
CCOC(OCC)C(=O)c1ccccc1,-0.149%,–
NC(=O)CCCCC(N)=O,1.33%,–
CC1=CC(C)C(C=O)C(C)C1 (centres undefined),10.9%,–
[O]=[Zr],-8.92%,–
COc1cc(C)cc(O)c1,4.93%,–
O=C(O)CSCC(=O)NC1CCSC1=O (centres undefined),-0.345% [at 42.5 µM],–
CSc1c(Cl)c(Cl)c(Cl)c(Cl)c1Cl,0.0129%,–
Cc1onc(-c2ccccc2)c1C(=O)Cl,2.84% [at 42.5 µM],–
CC1=CP(=O)(c2ccccc2)CC1 (centres undefined),-7.26%,–
COS(=O)(=O)O,0.152%,–
CO,9.91%,–
C=C(C)C(=O)OCCCCCCCCCC,-5.36%,–
Nc1ccc(Cl)cc1[N+](=O)[O-],-0.882%,–
CCN1C=CN(C)C1C (centres undefined),5.18%,–
Nc1cc(S(=O)(=O)O)ccc1S(=O)(=O)O,6.99%,–
O=C(O)CCCC(=O)O,–,inactive
Nc1ncn([C@H]2C[C@H](O)[C@@H](CO)O2)c(=O)n1,6.1% [at 42.5 µM],–
CCCCCCNC(=O)n1cc(F)c(=O)[nH]c1=O,3.38% [at 42.5 µM],–
CC/C=C\CCOC(=O)C(C)C,-6.04%,–
CCCC(=O)O[C@]1(C(=O)COC(=O)CC)CC[C@H]2[C@@H]3CCC4=CC(=O)CC[C@]4(C)[C@H]3[C@@H](O)C[C@@]21C,9.89% [at 18.9 µM],–

Compound,"viability change, negative = cytotoxic",Potency
N[C@@H](Cc1c[nH]c2ccccc12)C(=O)O,–,inactive
CCCCCCC1CCC(=O)O1 (centres undefined),4.54%,–
Cc1ccc(O)c(N)c1,-5.95%,–
NS(=O)(=O)c1cc2c(cc1Cl)NC(C1CC3C=CC1C3)NS2(=O)=O (centres undefined),-0.81% [at 42.5 µM],–
Cc1ncc(CO)c(C=O)c1O,2.67% [at 42.5 µM],–
CCC1(C)CC(=O)NC1=O (centres undefined),1.56% [at 42.5 µM],–
Cc1cc(C(C)(C)C)c(O)c(C)c1CC1=NCCN1,-8.01% [at 42.5 µM],–
CN(C)CCOCCN(C)CCO,0.482%,–
CCOC(=O)C(=O)CCc1ccccc1,0.496% [at 42.5 µM],–
C[C@@H](O)[C@H]1C(=O)N2C(C(=O)O)=C(S[C@@H]3CN[C@H](CNS(N)(=O)=O)C3)[C@H](C)[C@H]12,1.01% [at 42.5 µM],–
O=C(O)c1ccc(Cl)c(Cl)c1,3.38%,–
O=C(O)CCn1c2c(c3ccccc31)C[C@H](NS(=O)(=O)c1ccc(F)cc1)CC2,17.4% [at 42.5 µM],–
NCCN1CCNCC1,–,inactive
CO[Si](OC)(OC)OC,-3.34%,–
CC1(C)[C@H](C(=O)O)N2C(=O)C[C@H]2S1(=O)=O,-0.189% [at 42.5 µM],–
CCOC(=O)CC(C)O (centres undefined),-7.75%,–
CCCC(=O)O[C@]1(C(=O)CC)CC[C@H]2[C@@H]3CCC4=CC(=O)CC[C@]4(C)[C@H]3[C@@H](O)C[C@@]21C,14.4% [at 42.5 µM],–
CCCc1c2oc(C(=O)O)cc(=O)c2cc2c(=O)cc(C(=O)O)n(CC)c12,-1.2% [at 42.5 µM],–
CCCCN(CCCC)CC(O)c1cc(Cl)cc2c1-c1ccc(Cl)cc1/C2=C/c1ccc(Cl)cc1 (centres undefined),4.07% [at 42.5 µM],–
